Laboratory results taken from PubChem BioAssay AID2599 (Sanford-Burnham Center for Chemical Genomics, 2010).
Among all 330,000 compounds or so, about 5,800 (1.8%) were called active. The sample holds actives, similar compounds and a random draw of the others, so the mix is not that of the screen. Unmarked numbers belong to inactive results.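 Rule for the calls: active = inhibition above about 50% at the single tested dose (limit read from the data); inactive = the rest.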

What follows are molecules tested against Sentrin-specific protease 6 (Homo sapiens) (UniProt Q9GZR1) (assay: SENP6 protease inhibitors, primary screen, biochemical, luminescence, uHTS (AID 2599;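 note: plate controls were DMSO wells with enzyme for no effect and DMSO wells lacking enzyme for full effect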)). Settings: Recombinant SENP6 catalytic domain, aminoluciferin luminescence; at 10 µM; hits give high values.
Chain of Sentrin-specific protease 6 (Homo sapiens) (Q9GZR1 628-1112 limits assumed): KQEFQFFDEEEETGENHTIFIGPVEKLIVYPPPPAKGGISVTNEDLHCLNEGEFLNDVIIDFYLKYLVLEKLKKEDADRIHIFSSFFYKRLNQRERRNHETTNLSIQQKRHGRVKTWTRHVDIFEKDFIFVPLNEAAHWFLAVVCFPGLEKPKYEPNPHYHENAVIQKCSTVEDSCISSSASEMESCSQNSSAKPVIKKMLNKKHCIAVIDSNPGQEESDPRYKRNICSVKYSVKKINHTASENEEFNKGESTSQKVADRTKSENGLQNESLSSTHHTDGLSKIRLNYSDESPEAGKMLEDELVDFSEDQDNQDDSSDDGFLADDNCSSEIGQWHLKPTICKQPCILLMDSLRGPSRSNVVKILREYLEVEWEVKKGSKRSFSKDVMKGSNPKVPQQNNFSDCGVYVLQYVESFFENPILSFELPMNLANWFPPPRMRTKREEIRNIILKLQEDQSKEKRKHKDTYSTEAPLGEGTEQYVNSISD

SMILES	inhibition
CCCn1nnc(NC(=O)COc2ccc(CC)cc2)n1	1.27%
O=C(Nc1cccc([N+](=O)[O-])c1)c1ccc2c(c1)OCO2	66.7% (active)
O=C(Nc1cccc(NC(=O)c2cccc(F)c2)c1)c1ccccc1	-18.8%
Cn1ccc(=Nc2ccc(NC(=O)c3ccc(N=c4ccn(C)c5ccc([N+](=O)[O-])cc45)cc3)cc2)cc1	0.718%
O=C(Nc1cccc(O)c1)c1ccc(C(=O)c2ccccc2)o1	2.68%
O=C(O)c1cccc(N=NN2CCCCCC2)c1	90.2% (active)
O=S(=O)(Cc1nnnn1-c1ccccc1)c1ccccc1	6.33%
CC(=O)n1c(C=Nc2ccccc2)c(O)c2ccccc21	-2.55%
COc1ccccc1NC(=O)c1cc(Cl)nc2ccccc12	-4.88%
O=C(/C=C/c1ccco1)Nc1ccc(Oc2ccccc2)cc1	80.1% (active)
Cc1ccc(NC(=O)c2sccc2C)cc1[N+](=O)[O-]	82.7% (active)
Cc1cc(C(=O)N2CCC(C(=O)O)CC2)c(C(F)(F)F)o1	-4.3%
Cc1cccc(/C(N)=N/OC(=O)c2ccccc2Cl)c1	86.2% (active)
Cc1cccc(N=Nc2c(C)[nH]n(-c3ccccc3)c2=O)c1	-17.2%
O=C(COC(=O)c1ccccc1Cl)NC1CCCCCCC1	-12.9%
C/C(=N\Nc1nncc2ccccc12)c1ccc(Cl)c([N+](=O)[O-])c1	1.2%
O=C(CN(c1ccc2c(c1)OCCO2)S(=O)(=O)c1ccccc1)Nc1ccc2c(c1)OCO2	12.2%
Cc1ccc(/C=C(\C#N)C(=O)Nc2cccc3ncccc23)o1	-57.2%
O=C(CCC(=O)n1ncc2ccccc21)NCc1ccccc1Cl	15.9%
CC(C)CCNC(=O)c1ccc2c(Cl)c3c(nc2c1)CCC3	76.2% (active)
COc1cc(C)nc(N2CCCC(C(=O)NCC(C)C)C2)n1 (stereo not drawn)	-10.1%
CC1=NN(C(N)=S)C(=O)C1N=Nc1cc(Cl)ccc1Cl (stereo not drawn)	67.7% (active)
Cc1ccc(C(=O)COc2cccc(NC(=O)c3ccco3)c2)cc1	-16.4%
COc1ccc(CNC(=O)C(c2ccc(O)cc2)N(Cc2ccco2)C(=O)c2snc(C(N)=O)c2N)cc1 (stereo not drawn)	-5.39%
Cc1csc(SCC(=O)Nc2sccc2C#N)n1	88.2% (active)

SMILES	inhibition
CCn1c(SCC(=O)NNC(=O)c2ccc(OC)cc2)nnc1C(C)C	-13.3%
O=c1/c(=C/c2ccc(CNS(=O)(=O)c3ccccc3)o2)sc2n1CCN=2	3.24%
O=C(Nc1ccccc1Cc1ccccc1)c1ccc2c(c1)SC1=NS(=O)(=O)CCN12	-1.13%
CC1(C)CC(=O)c2c(n(S(=O)(=O)c3ccccc3)c3ccc(NS(=O)(=O)c4ccccc4)cc23)C1	6.92%
Cc1cc2nc(SCCN3CCOCC3)[nH]c2cc1C	1.61%
Cc1cccc(N)c1SC1CCCCC1O (stereo not drawn)	14.9%
COc1ccc(NC(=O)c2cn(-c3ccccc3)nc2SC)cc1	0.083%
CNC(=O)C1CC(=O)N(c2ccc(OCC(=O)Nc3ccccc3C)cc2)C1 (stereo not drawn)	-8.41%
Cc1ccc(NC(=O)[C@H](Cc2ccccc2)NC(=O)C2CCNCC2)cc1	-5.94%
C/C(=N\NC(=O)CNC(=O)C(c1ccccc1)c1ccccc1)c1ccc(C)cc1	7.95%
O=C(Nc1ncc([N+](=O)[O-])s1)C1COc2ccccc2O1 (stereo not drawn)	97.8% (active)
Cc1ccn2cc(-c3nonc3C)cc2c1	53.2% (active)
O=C(/C=C/c1ccc([N+](=O)[O-])o1)NNC(=O)c1ccc(F)cc1	-1.45%
CCN1CC=C2C(C#N)=C(N)C(C#N)(C#N)[C@H](c3ccoc3)[C@H]2C1	72.9% (active)
CC1CCC(NC(=O)CNC(=O)c2ccc3ccccc3c2)CC1 (stereo not drawn)	-5.64%
Cc1c(NC(=O)C(C)OC(=O)c2ccccc2O)c(=O)n(-c2ccccc2)n1C (stereo not drawn)	-6.6%
COc1cc(NC(=O)CSc2ccc(-c3cccnc3)nn2)cc(OC)c1	4.11%
O=C(Nc1ccc(NC(=O)c2ccco2)c(Cl)c1)c1cccc([N+](=O)[O-])c1	14.1%
Cc1ccc(S(=O)(=O)N2CCN(c3ccccc3)CC2)cc1C	4.47%
Nc1ccc2nn(-c3ccc(Cl)cc3)nc2c1	95% (active)
CCc1ccc(NC(=O)CN2C(=O)CSC2=O)cc1	3.31%
O=C(NC(=S)N1CCc2ccccc21)c1ccco1	7.02%
O=C(C1=C[C@H](c2coc3ccccc3c2=O)C[C@H](OCc2ccc(CO)cc2)O1)N1CCN(Cc2ccccc2)CC1	-13.7%
Cc1ccc(/C=N/NC(=O)c2sccc2OCc2ccc(F)cc2)cc1	-36.4%
CCCCCc1ccc(-c2ccc(C(=O)O)cc2)nc1	95.9% (active)

SMILES	inhibition
O=C(Cc1ccsc1)N1CCN(S(=O)(=O)c2cc(C(F)(F)F)cc(C(F)(F)F)c2)CC1	-12.7%
CC(OC(=O)CNS(=O)(=O)/C=C/c1ccccc1)C(=O)Nc1ccc(S(=O)(=O)N2CCCC2)cc1 (stereo not drawn)	1.69%
CSc1nnc2ccc(-c3ccc(C)cc3)nn12	-11.1%
O=C1NNC(c2ccccc2)=N/C1=C\c1ccc(Cl)cc1	29.3%
CC(=O)Oc1ccc2c(=O)oc(-c3ccc([N+](=O)[O-])cc3)nc2c1	32.4%
Cc1ccc(O)c(CCc2ccccc2)n1	8.36%
COc1ccc(C2C=C(c3ccc(Br)cc3)Nc3nc(NS(C)(=O)=O)nn32)cc1 (stereo not drawn)	3.75%
O=c1c(-c2cccc(Cl)c2)c[nH]n1-c1ccccc1	50.4% (active)
O=C(c1ccc(OC2CCN(C/C=C/c3ccc(F)cc3)CC2)cc1)N1CCCCC1	0.618%
c1ccc(CCc2nc(-c3ccncc3)no2)cc1	-15.3%
COC(=O)CCSc1nccn1Cc1ccccc1	-11%
Cc1ccc(/C=N/NC(=S)NC2CCCCC2)o1	-24.3%
CCCc1cc(C(=O)Nc2ccc(C(=O)OC)cc2)cs1	-4.63%
CCOc1cc(/C=N/NC(=O)c2cc(-c3ccccc3)nc3ccccc23)ccc1O	19.5%
CCn1c(=O)cc(SCC(=O)NCCC2=CCCCC2)c2ccccc21	-1.94%
O=C(Nc1ccccc1)Nc1ccccc1C(=O)NCc1ccco1	75.2% (active)
Nc1ccc(N=Nc2ccccc2Cl)c(N)n1	81.2% (active)
Cc1cc(C(=O)Cn2cnc3cc([N+](=O)[O-])ccc3c2=O)c(C)n1CC1CCCO1 (stereo not drawn)	-13.2%
CC(C)(C)n1nc2c(c1NC(=O)c1cc3ccccc3o1)CSC2	2.49%
Cc1ccc(NS(=O)(=O)c2c(C)[nH]c(C)c2C(=O)N2CCCCC2)c(C)c1	-8.53%
Cn1cccc1C(=O)OCC(=O)c1ccc(Br)s1	80.6% (active)
CC(C)CN(C(=O)COC(=O)c1ccc2ccccc2c1)c1c(N)n(Cc2ccccc2)c(=O)[nH]c1=O	-9.38%
C=CCOc1ccc(/C=C2\SC(=S)N(CCC(=O)O)C2=O)cc1	100% (active)
Cc1ccc(NC(=O)C2CC2)cc1S(=O)(=O)N1CCOCC1	-10.6%
CCOc1ccc(NC(=S)N2CCC(NC(=O)c3ccccc3)CC2)cc1	-17.6%

SMILES	inhibition
CN(C(=O)c1cc2c(=O)n3ccccc3nc2s1)C1CCCCC1	-20.3%
O=S(=O)(Nc1ccc2nc(N3CCOCC3)sc2c1)c1ccccc1	-2.51%
CC(=O)c1ccc(NC(=O)c2ccc3c(Cl)c4c(nc3c2)CCCC4)cc1	-20.3%
CCOC(=O)c1c(/N=C/c2cc(C)ccc2O)sc2c1CCC2	6.68%
OCC[C@H]1C[C@H](O)[C@@H](O)[C@]2(CCCCO2)O1	-7.27%
CC(=O)Nc1nc(N(C)C)nc(N(C)C)n1	-13.9%
O=c1ccnc(Nc2ccc(Cl)cc2)[nH]1	-2.45%
C/C(=N\NC(=S)Nc1ccc(C)cc1)c1cc2ccccc2o1	-7.73%
Cn1cccc1C(=O)OCC(=O)NCCc1ccccc1	2.46%
C=CCn1c(Cn2nnc3ccccc32)nnc1SCC(=O)N/N=C/c1cc(Br)cc(OC)c1O	20.6%
C=CCNC(=S)N1CCN(CCN=Cc2c(C)[nH]n(-c3ccc([N+](=O)[O-])cc3)c2=O)CC1	1.69%
CC(Sc1ccccc1F)C(=O)Nc1cccc(S(=O)(=O)N2CCOCC2)c1 (stereo not drawn)	-4.45%
O=C(/C=C/Sc1ncn[nH]1)c1ccc(Cl)cc1	-14.2%
CCCNC(=S)NC1CC2CCCC(C1)N2CC(C)C (stereo not drawn)	-7.92%
CNC(=O)c1sc(NCc2ccccc2OC)nc1C	8.32%
COc1ccc(N=C(C)c2sc3ccccc3c2O)cc1	82.8% (active)
CC(C)CC(=O)N/C(N)=N/c1nc2ccccc2s1	29.7%
Cc1cc(C)n2nc(C(=O)Nc3cccc(S(=O)(=O)N4CCOCC4)c3)nc2n1	-2.51%
O=C(NC(=S)Nc1ccc(Br)cc1F)C1CCCCC1	-12.9%
COc1ccc(-c2oc3ncn(Cc4ccco4)c(=N)c3c2-c2ccc(OC)cc2)cc1	-13.1%
Clc1ccc(-c2csc(-c3ccncc3)n2)cc1	-16.8%
Cc1noc(C)c1COC(=O)COc1ccc(-c2ccccc2)cc1	4.53%
Cc1cc(=O)[nH]c(N/N=C/c2ccc3c(c2)OCCO3)n1	-9.26%
